This is an account of results in paper PMC8769072, “Proteome‐scale mapping of binding sites in the unstructured regions of the human proteome” (Molecular Systems Biology, 2022).

PEX14 16-84, O75381, sequence (O75381 16-84): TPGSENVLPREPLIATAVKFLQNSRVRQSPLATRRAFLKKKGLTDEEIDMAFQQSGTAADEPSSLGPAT
SIN3A 295-383, Q96ST3, sequence (Q96ST3 295-383): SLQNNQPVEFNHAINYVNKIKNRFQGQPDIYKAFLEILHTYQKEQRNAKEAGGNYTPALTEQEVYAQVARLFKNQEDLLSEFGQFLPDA

One test addresses PEX14 16-84, O75381.
With DMQLLWEKAVQQHQHG [SUGP1, Q8IWZ8], the “selected by phage display” value was “confidence 2 (active)”.

DPNDQVAMGRQWLAIQ [AATF, Q9NY61]: the “selected by phage display” value was “confidence 3 (active)”.

With EMEKNWQELLHETKQR [SYCE3, A1L190], the “selected by phage display” value is “confidence 2 (active)”.

Consider QLQEAWLAEAQVPDDE [ETV5, P41161], for which the “selected by phage display” value is “confidence 3 (active)”.

On to VKDLEEHWQRHLARTT [EVI5, O60447], for which the “selected by phage display” value was “confidence 3 (active)”.

As to LTEREWADEWKHLDHA [CBFA2T2, O43439], the “selected by phage display” value is “confidence 4 (active)”.

On to PPPSPEDLAELWGHGV [CHTF18, Q8WVB6], for which the “selected by phage display” value is “confidence 3 (active)”.

As to VLMESLKSIWSSSMMH [SMG7, Q92540], the “selected by phage display” value was “confidence 3 (active)”.

DAEERGEQALQDAWQK [KRT77, Q7Z794]: the “selected by phage display” value was “confidence 2 (active)”.

For GAAASLSEAWLRAGEG [SPIDR, Q14159], the “selected by phage display” value is “confidence 2 (active)”.

Consider DLSEAWMQANYDPLSD [ELOA2, Q8IYF1], for which the “selected by phage display” value was “confidence 3 (active)”.

As to GHPELSEAELQQLYAS [ZFHX4, Q86UP3], the “selected by phage display” value was “confidence 2 (active)”.

As to ELEEEWLKEAGLSNLF [ARHGAP18, Q8N392], the “selected by phage display” value was “confidence 2 (active)”.

For DSHVSLETEWGQYWDE [ARHGAP27, Q6ZUM4], the “selected by phage display” value was “confidence 3 (active)”.

Regarding LSGEHAYLQSSWNLLD [CACNA1H, O95180], the “selected by phage display” value is “confidence 2 (active)”.

As to KLEHTWKALVHDGDTV [PIP5K1C, O60331], the “selected by phage display” value is “confidence 3 (active)”.

With SATVPDQEELGEVWQR [HECW2, Q9P2P5], the “selected by phage display” value was “confidence 3 (active)”.

On to LNSYEAEWDMVNTVSF [TBC1D15, Q8TC07], for which the “selected by phage display” value is “confidence 2 (active)”.

With EVQTENHAPWSISDYF [AGGF1, Q8N302], the “selected by phage display” value is “confidence 2 (active)”.

For the molecule STPLPEPHIDLELVWR [C9orf131, Q5VYM1], the “selected by phage display” value is “confidence 2 (active)”.

Turning to RMDEAWEQSRAPGPVH [RIMBP2, O15034], the “selected by phage display” value is “confidence 2 (active)”.

As for RMEKLEGYWGEAQSLA [PPP1R9B, Q96SB3], the “selected by phage display” value is “confidence 3 (active)”.

Take GGLEGWWLASLHGRQG [NEDD9, Q14511]: the “selected by phage display” value was “confidence 4 (active)”.

Turning to SEQNKLGELWEEMALS [GPATCH2L, Q9NWQ4], the “selected by phage display” value was “confidence 3 (active)”.

For WEEEFGREMRRQLWLE [FAM186B, Q8IYM0], the “selected by phage display” value was “confidence 2 (active)”.

As to MAAVWQQVLAVDARYN [WDR13, Q9H1Z4], the “selected by phage display” value is “confidence 3 (active)”.

Take ELHHIWQSQQRLQPVA [IRF5, Q13568]: the “selected by phage display” value was “confidence 3 (active)”.

Take SLPEGLDMERRWGQVS [NR3C2, P08235]: the “selected by phage display” value is “confidence 2 (active)”.

The target of a further test is SUMO1 1-101, P63165.
SUMO1 1-101, P63165, sequence (P63165 whole entry): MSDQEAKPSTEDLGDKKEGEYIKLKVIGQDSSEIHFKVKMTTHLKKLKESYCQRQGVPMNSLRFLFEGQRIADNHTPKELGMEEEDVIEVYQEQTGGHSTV
For VEVIDLTIESSSDEED [PIAS3, Q9Y6X2], the “selected by phage display” value is “confidence 4 (active)”.

On to DEIVDLTAESLEPVVV [RNF4, P78317], for which the “selected by phage display” value was “confidence 2 (active)”.

Turning to DDDEPIFVGEISSSKP [ZNF280D, Q6N043], the “selected by phage display” value is “confidence 2 (active)”.

In the case of GIQYIDLSSDSEDVVS [SMARCAD1, Q9H4L7], the “selected by phage display” value was “confidence 4 (active)”.

Take EEEDDVVFVSSKPGSP [TTF2, Q9UNY4]: the “selected by phage display” value is “confidence 2 (active)”.

In the case of DDDDVVFIESIQPPSI [ZMYM5, Q9UJ78], the “selected by phage display” value is “confidence 3 (active)”.

Turning to PGADVVDLTLDSSSSS [PIAS4, Q8N2W9], the “selected by phage display” value is “confidence 2 (active)”.

As to ALENRVAVLENQNKTL [CREB1, P16220], the “selected by phage display” value was “confidence 2 (active)”.

AEVVDLTVDEDEPTVV [RNF111, Q6ZNA4]: the “selected by phage display” value was “confidence 2 (active)”.

As for SPAEVVDLTLDEDSRR [C18orf25, Q96B23], the “selected by phage display” value is “confidence 4 (active)”.

The target in another test is TLN1 309-401, Q9Y490.
TLN1 309-401, Q9Y490, sequence (Q9Y490 309-401): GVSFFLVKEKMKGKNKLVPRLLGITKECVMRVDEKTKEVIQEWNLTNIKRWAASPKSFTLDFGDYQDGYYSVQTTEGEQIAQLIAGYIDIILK
EDLKWLWYENRIYVLG [NEMP2, A6NFY4]: the “selected by phage display” value is “confidence 2 (active)”.

On to AHLWFDNQIFVADTSE [ATP12A, P54707], for which the “selected by phage display” value was “confidence 3 (active)”.

Consider WTFSPLTETEMQITAV [PRUNE2, Q8WUY3], for which the “selected by phage display” value is “confidence 2 (active)”.

As for ALPSTWIENKLYGMSD [RET, P07949], the “selected by phage display” value was “confidence 4 (active)”.

Regarding QWVTSPLHSPTLKDAH [ARHGAP31, Q2M1Z3], the “selected by phage display” value was “confidence 4 (active)”.

As to EEESMFFSNPLFLASP [PSD4, Q8NDX1], the “selected by phage display” value was “confidence 2 (active)”.

GLYPIIWQYPNGTHAY [JMJD1C, Q15652]: the “selected by phage display” value was “confidence 2 (active)”.

For the molecule SQSDDGPIMWVRPGEQ [RSBN1, Q5VWQ0], the “selected by phage display” value was “confidence 2 (active)”.

Turning to AVVWIDSTLHQPMFLL [OR52W1, Q6IF63], the “selected by phage display” value was “confidence 2 (active)”.

On to DLIFTDSKLYIPLEYR [TPTE, P56180], for which the “selected by phage display” value is “confidence 4 (active)”.

In the case of TTGGGWVISRIFDSGY [FMO1, Q01740], the “selected by phage display” value is “confidence 4 (active)”.

The next test has as its target SIN3A 295-383, Q96ST3.
As for IEALLEAGQARDAQDV [RRBP1, Q9P2E9], the “selected by phage display” value was “confidence 2 (active)”.

DFSSLLHALSFEQILQ [DENND2D, Q9H6A0]: the “selected by phage display” value was “confidence 2 (active)”.

SGTAGAALLALLAALA [EGFR, P00533]: the “selected by phage display” value is “confidence 2 (active)”.

Consider LQALLAATSTAGSQDI [SNTA1, Q13424], for which the “selected by phage display” value is “confidence 2 (active)”.

For MAFSELLDLVGGLGRF [SLC22A12, Q96S37], the “selected by phage display” value is “confidence 2 (active)”.

As for LWEDLLHAAEAHSSAT [PHTF2, Q8N3S3], the “selected by phage display” value is “confidence 2 (active)”.

On to GDWLTMLREASDEIVA [WWC2, Q6AWC2], for which the “selected by phage display” value was “confidence 2 (active)”.

Take AGGDLAGLLEALSDMG [NFKB2, Q00653]: the “selected by phage display” value was “confidence 2 (active)”.

The target of the next test is TNKS 174-649, O95271.
TNKS 174-649, O95271, sequence (O95271 174-649): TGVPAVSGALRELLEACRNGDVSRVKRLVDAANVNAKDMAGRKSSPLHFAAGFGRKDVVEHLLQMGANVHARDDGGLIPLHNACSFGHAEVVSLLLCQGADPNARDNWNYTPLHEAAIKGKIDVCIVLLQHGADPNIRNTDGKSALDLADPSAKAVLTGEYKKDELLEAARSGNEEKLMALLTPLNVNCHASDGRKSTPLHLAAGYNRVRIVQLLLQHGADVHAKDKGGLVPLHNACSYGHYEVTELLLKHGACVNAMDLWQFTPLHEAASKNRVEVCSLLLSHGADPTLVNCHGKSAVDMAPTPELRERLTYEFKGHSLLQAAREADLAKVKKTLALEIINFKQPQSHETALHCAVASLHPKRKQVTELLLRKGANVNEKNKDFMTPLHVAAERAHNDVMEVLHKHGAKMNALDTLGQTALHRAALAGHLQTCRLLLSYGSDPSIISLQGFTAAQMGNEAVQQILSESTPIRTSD
Turning to PGSLREDPLGEAQPQI [INPP5K, Q9BT40], the “selected by phage display” value is “confidence 4 (active)”.

As for EERPEVLGQRSTDVVD [STK36, Q9NRP7], the “selected by phage display” value was “confidence 2 (active)”.

For DGVARTPPVGMSGQVA [KIF26A, Q9ULI4], the “selected by phage display” value is “confidence 3 (active)”.

On to LSTGYLQIAERREPIG [DTNBP1, Q96EV8], for which the “selected by phage display” value was “confidence 4 (active)”.

On to QGLLHEAGSTDDRIVV [SPNS1, Q9H2V7], for which the “selected by phage display” value is “confidence 2 (active)”.
